Experimental data reported in PubChem BioAssay (EPA / NIEHS).
Active and inactive are the calls of the source. How the source made its calls: active means hit-call score of the fitted dose curve at least 0.9, where 1 is the maximum; inactive means score below 0.9.

What was measured:
[1] = ATG_E_Box_CIS: Attagene CIS-FACTORIAL HepG2 Assay for human Enhancer Box (E-box) (AID 2282936); conditions: HepG2 E-box cis-reporter transcription, actives raise or lower the signal
In short: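 HepG2 cells transiently transfected with multiplexed cis-element reporter units, dosed 24 h; reporter mRNA quantified by RT-PCR, 6-FAM labelling, HpaI digestion and capillary electrophoresis. E-box (USF1) signal fitted bidirectionally vs DMSO.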

[2] = ATG_M_61_CIS: Attagene CIS-FACTORIAL HepG2 Assay for M61 Transcription Factor (Internal Marker) (AID 2282937); conditions: HepG2 Attagene CIS-FACTORIAL M61 internal marker reporter; actives raise or lower the signal
In short: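 This endpoint serves as an internal background control within a multiplexed HepG2 cis-reporter panel. Cells are exposed for 24 h; reporter mRNA is amplified, fluorescently labelled and sized by capillary electrophoresis, with DMSO as negative control.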

[3] = ATG_EGR_CIS: Attagene CIS-FACTORIAL HepG2 Assay for human Early Growth Response 1 (EGR1) (AID 2282938); conditions: HepG2 Attagene CIS-FACTORIAL EGR reporter mRNA; actives raise or lower the signal
In short: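 HepG2, transient MRTU transfection (cis promoters), 24 h compound. RNA → RT (oligo-dT) → PCR → 6-FAM labelling → HpaI cut → CE fluorescence. Bidirectional fit, DMSO baseline.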

[4] = ATG_M_19_CIS: Attagene CIS-FACTORIAL HepG2 Assay for M19 Transcription Factor (Internal Marker) (AID 2282939); conditions: HepG2 Attagene CIS-FACTORIAL M19 internal marker reporter; actives raise or lower the signal
In short: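 Internal marker readout, fitted in both directions against DMSO, from HepG2 cells carrying transfected cis-element reporter constructs; RT-PCR and capillary electrophoresis of reporter mRNA after 24 h exposure.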

[5] = ATG_Ets_CIS: Attagene CIS-FACTORIAL HepG2 Assay for human Erythroblast Transformation Specific (ETS) (AID 2282941); conditions: HepG2 ETS cis-reporter transcription, actives raise or lower the signal
In short: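 Human HepG2 hepatoma cells were transiently transfected with promoter-driven reporter constructs and treated for 24 hours. Reporter transcripts were quantified by RT-PCR with fluorescent primer extension; bidirectional curve fitting used DMSO as reference.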

[6] = target: Hepatocyte nuclear factor 3-beta (Homo sapiens) (UniProt Q9Y261); test: ATG_FoxA2_CIS: Attagene CIS-FACTORIAL HepG2 Assay for human Forkhead box A2 (FOXA2) (AID 2282942); conditions: HepG2 cis-reporter transcription factor activity, 24 h; actives raise or lower the signal
In short: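 Cells: HepG2, transient multiplex reporter transfection. Exposure 24 h. Detection: reporter-specific RT-PCR, fluorescent labelling, restriction digest, capillary electrophoresis. Analysis: bidirectional curve fit, DMSO as negative control.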

[7] = ATG_FoxO_CIS: Attagene CIS-FACTORIAL HepG2 Assay for human Forkhead box O (FoxO) (AID 2282943); conditions: HepG2 Attagene cis-reporter, FoxO element, mRNA; actives raise or lower the signal
In short: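 HepG2 cells transiently transfected with cis-element-driven reporter units report endogenous FoxO activity. After 24 h chemical exposure, reporter mRNA quantified by RT-PCR, fluorescent labeling, HpaI digestion and capillary electrophoresis; bidirectional fit versus DMSO.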

[8] = ATG_GATA_CIS: Attagene CIS-FACTORIAL HepG2 Assay for human GATA Binding Protein (AID 2282944); conditions: HepG2 GATA cis-element reporter, Attagene multiplex mRNA; actives raise or lower the signal
In short: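 Reporter transcripts from a GATA cis-regulated unit, among multiplexed reporters in transfected HepG2 cells, were measured by RT-PCR with capillary electrophoresis after 24 h dosing. Induction or loss scored relative to DMSO.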

[9] = ATG_GLI_CIS: Attagene CIS-FACTORIAL HepG2 Assay for human Zinc Finger Protein GLI1 (AID 2282945); conditions: HepG2, Attagene cis-factorial reporter mRNA, GLI element; actives raise or lower the signal
In short: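 Transiently transfected HepG2 cells report endogenous transcription factor activity via cis-element-driven reporter units. After 24 h compound exposure, reporter mRNA was measured by RT-PCR with capillary electrophoresis; bidirectional fitting against DMSO baseline.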

[10] = target: Bile acid receptor (Homo sapiens) (UniProt Q96RI1); test: ATG_IR1_CIS: Attagene CIS-FACTORIAL HepG2 Assay for human Nuclear Receptor Subfamily 1 Group H Member 4 (NR1H4), IR1 submotif (AID 2282946); conditions: IR1 reporter transcription, actives raise or lower the signal
In short: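 HepG2 cells transiently transfected with multiple cis-promoter-driven reporter units to measure endogenous transcription factor activity; 24 h exposure. Reporter mRNA read by RT-PCR, FAM labelling, HpaI digestion and capillary electrophoresis. Bidirectional fit versus DMSO.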

[11] = ATG_ISRE_CIS: Attagene CIS-FACTORIAL HepG2 Assay for human Interferon Regulatory Factor 1 (IRF1) binding to an Interferon-Stimulated Response Element (ISRE) (AID 2282948); conditions: HepG2 ISRE cis-reporter (Attagene), mRNA transcription readout; actives raise or lower the signal
In short: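 Cell-based cis-reporter assay; HepG2; 24 h exposure; reporter mRNA by RT-PCR plus capillary electrophoresis fluorescence; activity in either direction scored relative to DMSO.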

[12] = ATG_M_32_CIS: Attagene CIS-FACTORIAL HepG2 Assay for M32 Transcription Factor (Internal Marker) (AID 2282949); conditions: HepG2 Attagene cis-factorial M32 reporter, mRNA; actives raise or lower the signal;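 further: background control marker of the multiplexed CIS panel rather than a real target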
In short: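 Fluorescent capillary electrophoresis peaks of HpaI-digested, FAM-labelled RT-PCR reporter products give the signal. Source: transiently transfected human liver HepG2 cells, 24 h after chemical dosing; bidirectional fitting against DMSO.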

[13] = ATG_M_06_CIS: Attagene CIS-FACTORIAL HepG2 Assay for M06 Transcription Factor (Internal Marker) (AID 2282950); conditions: HepG2 Attagene CIS-FACTORIAL M06 internal marker reporter; actives raise or lower the signal
In short: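 Serves as a background control readout. Transfected HepG2 exposed to compounds for 24 h, then reporter transcripts quantified by fluorescent RT-PCR and capillary electrophoresis. Both directions fitted against DMSO baseline.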

[14] = target: Hypoxia-inducible factor 1-alpha (Homo sapiens) (UniProt Q16665); test: ATG_HIF1a_CIS: Attagene CIS-FACTORIAL HepG2 Assay for human Hypoxia Inducible Factor 1 (HIF1A) (AID 2282951); conditions: HepG2 Attagene cis-factorial HIF1a reporter transcription; actives raise or lower the signal
In short: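 HepG2, transient cis-reporter library, 24 h dosing. RNA → RT (oligo dT) → PCR → 6-FAM primer extension → HpaI → CE. Bidirectional curve fit vs DMSO.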

[15] = target: Hepatocyte nuclear factor 6 (Homo sapiens) (UniProt Q9UBC0); test: ATG_HNF6_CIS: Attagene CIS-FACTORIAL HepG2 Assay for human Hepatocyte Nuclear Factor 6 (HNF6) (AID 2282952); conditions: HepG2 Attagene cis-factorial HNF6 reporter transcription; actives raise or lower the signal
In short: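 Reporter mRNA induction or loss in HepG2 after 24 h exposure; transient cis-MRTU transfection; fragments quantified by capillary electrophoresis; bidirectional analysis, DMSO as negative control.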

[16] = ATG_MRE_CIS: Attagene CIS-FACTORIAL HepG2 Assay for human Metal Responsive Element (MRE) (AID 2282954); conditions: HepG2 MRE cis-reporter transcription, Attagene multiplex; actives raise or lower the signal
In short: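 HepG2 cells transiently transfected with cis-element-driven reporter units; mRNA measured 24 h after dosing. Reporter transcripts quantified by RT-PCR, FAM labelling, HpaI digestion and capillary electrophoresis; bidirectional fit versus DMSO.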

[17] = target: Heat shock factor protein 1 (Homo sapiens) (UniProt Q00613); test: ATG_HSE_CIS: Attagene CIS-FACTORIAL HepG2 Assay for human Heat Shock Transcription Factor 1 (HSE) (AID 2282953); conditions: HepG2 HSE cis-reporter, Attagene RNA transcription; actives raise or lower the signal
In short: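 Endogenous transcription factor activity in transiently transfected HepG2, read as reporter mRNA by RT-PCR with fluorescent capillary electrophoresis after 24 h. Gain or loss of signal fitted versus DMSO baseline.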

[18] = ATG_PBREM_CIS: Attagene CIS-FACTORIAL HepG2 Assay for human Phenobarbital-responsive Enhancer Module (PBREM) (AID 2282955); conditions: HepG2 PBREM cis-reporter, Attagene multiplexed transcription; actives raise or lower the signal
In short: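 HepG2, transient MRTU transfection, 24 h dosing; RNA → oligo(dT) RT → PCR → 6-FAM extension → HpaI → CE. Bidirectional fit vs DMSO.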

[19] = ATG_GRE_CIS: Attagene CIS-FACTORIAL HepG2 Assay for human Glucocorticoid Response Elements (GRE) (AID 2282947); conditions: HepG2 GRE cis-reporter, Attagene multiplex mRNA; actives raise or lower the signal
In short: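 Transiently transfected HepG2 cells carrying GRE cis-reporter units (endogenous TF activity) dosed 24 h; reporter mRNA quantified by RT-PCR, 6-FAM labelling, HpaI digestion and capillary electrophoresis. Bidirectional fit versus DMSO baseline.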

Measured: AC50

Chain of Hepatocyte nuclear factor 6 (Homo sapiens) (Q9UBC0 whole entry, looked up, the tested form may be a part): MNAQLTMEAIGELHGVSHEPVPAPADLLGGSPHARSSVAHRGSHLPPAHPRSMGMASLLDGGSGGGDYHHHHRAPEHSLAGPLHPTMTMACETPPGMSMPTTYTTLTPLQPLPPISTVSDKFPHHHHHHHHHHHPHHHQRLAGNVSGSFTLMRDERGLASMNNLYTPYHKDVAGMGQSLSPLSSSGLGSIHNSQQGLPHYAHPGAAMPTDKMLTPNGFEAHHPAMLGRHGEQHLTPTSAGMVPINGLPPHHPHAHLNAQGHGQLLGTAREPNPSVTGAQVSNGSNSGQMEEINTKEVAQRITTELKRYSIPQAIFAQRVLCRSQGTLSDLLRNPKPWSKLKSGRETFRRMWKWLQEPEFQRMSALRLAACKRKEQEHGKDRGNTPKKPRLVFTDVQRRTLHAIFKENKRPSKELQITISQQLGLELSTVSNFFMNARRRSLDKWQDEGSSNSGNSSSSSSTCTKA
Chain of Bile acid receptor (Homo sapiens) (Q96RI1 whole entry, looked up): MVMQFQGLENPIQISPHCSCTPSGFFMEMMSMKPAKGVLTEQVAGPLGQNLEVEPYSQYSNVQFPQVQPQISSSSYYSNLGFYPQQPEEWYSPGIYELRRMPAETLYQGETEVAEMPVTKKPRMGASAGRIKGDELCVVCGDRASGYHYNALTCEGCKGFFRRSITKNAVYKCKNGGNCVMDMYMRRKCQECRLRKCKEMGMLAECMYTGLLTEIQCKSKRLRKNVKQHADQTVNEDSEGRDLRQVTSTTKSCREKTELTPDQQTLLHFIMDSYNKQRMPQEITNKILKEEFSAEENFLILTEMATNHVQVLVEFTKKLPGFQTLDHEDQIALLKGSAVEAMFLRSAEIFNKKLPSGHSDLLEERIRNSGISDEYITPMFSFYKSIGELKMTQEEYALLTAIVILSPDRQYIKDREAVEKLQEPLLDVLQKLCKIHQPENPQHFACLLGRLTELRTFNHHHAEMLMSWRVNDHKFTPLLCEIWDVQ
Chain of Hepatocyte nuclear factor 3-beta (Homo sapiens) (Q9Y261 whole entry, looked up): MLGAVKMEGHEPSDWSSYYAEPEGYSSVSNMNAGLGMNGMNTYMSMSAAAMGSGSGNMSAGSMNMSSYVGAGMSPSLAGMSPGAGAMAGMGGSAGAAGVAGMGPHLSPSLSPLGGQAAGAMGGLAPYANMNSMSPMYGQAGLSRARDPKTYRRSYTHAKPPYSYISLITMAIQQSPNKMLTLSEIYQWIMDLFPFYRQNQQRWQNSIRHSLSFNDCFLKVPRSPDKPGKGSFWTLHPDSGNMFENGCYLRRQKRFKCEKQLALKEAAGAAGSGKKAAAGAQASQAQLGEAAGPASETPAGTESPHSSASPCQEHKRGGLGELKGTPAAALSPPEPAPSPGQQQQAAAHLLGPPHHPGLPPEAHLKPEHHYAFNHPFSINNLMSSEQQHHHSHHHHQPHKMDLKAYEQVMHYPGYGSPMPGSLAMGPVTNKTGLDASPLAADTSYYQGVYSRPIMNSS
Chain of Heat shock factor protein 1 (Homo sapiens) (Q00613 whole entry, looked up): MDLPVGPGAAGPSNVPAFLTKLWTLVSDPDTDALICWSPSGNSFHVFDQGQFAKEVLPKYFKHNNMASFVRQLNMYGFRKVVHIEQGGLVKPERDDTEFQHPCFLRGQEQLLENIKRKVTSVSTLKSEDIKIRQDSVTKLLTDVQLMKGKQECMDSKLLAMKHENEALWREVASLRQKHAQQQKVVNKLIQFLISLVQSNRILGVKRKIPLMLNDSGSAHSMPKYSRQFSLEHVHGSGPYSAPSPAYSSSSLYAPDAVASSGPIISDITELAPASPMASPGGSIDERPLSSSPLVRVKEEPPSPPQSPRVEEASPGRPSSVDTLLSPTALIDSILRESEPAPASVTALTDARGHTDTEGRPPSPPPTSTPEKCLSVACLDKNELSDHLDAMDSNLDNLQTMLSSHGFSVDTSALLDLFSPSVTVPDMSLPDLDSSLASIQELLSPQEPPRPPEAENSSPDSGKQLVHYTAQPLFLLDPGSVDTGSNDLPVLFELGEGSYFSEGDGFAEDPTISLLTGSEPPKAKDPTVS
Chain of Hypoxia-inducible factor 1-alpha (Homo sapiens) (Q16665 whole entry, looked up): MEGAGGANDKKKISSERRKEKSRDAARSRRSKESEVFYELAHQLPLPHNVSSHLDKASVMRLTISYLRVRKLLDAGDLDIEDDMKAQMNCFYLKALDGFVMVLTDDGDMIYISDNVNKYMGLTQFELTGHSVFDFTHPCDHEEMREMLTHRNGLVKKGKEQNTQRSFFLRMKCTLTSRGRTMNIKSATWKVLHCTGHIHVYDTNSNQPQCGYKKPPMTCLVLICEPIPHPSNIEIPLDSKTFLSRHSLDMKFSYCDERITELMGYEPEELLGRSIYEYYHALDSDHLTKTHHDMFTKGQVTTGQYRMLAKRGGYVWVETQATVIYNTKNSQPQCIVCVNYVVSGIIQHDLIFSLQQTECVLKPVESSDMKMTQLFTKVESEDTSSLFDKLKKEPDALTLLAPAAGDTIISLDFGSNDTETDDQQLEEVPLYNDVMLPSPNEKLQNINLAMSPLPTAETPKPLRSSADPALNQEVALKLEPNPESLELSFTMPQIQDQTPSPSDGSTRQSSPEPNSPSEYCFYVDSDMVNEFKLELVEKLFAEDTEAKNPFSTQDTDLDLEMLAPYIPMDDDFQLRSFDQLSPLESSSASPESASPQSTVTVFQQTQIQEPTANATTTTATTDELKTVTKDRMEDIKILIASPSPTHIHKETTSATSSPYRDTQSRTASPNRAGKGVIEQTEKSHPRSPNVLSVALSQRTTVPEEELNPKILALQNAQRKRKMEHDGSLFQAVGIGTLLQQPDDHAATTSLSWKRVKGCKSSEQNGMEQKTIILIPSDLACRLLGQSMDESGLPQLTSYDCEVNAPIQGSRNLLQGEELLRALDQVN

CCC1(C)NC(=O)NC1=O (configuration not stated)
not listed: [17] | [18] | [19]
inactive: all other assays above

CCOC(=O)c1ccc(N)cc1
active: [17] 25.7 µM
not listed: [14] | [18] | [19]
inactive: all other assays above

CCCCCC(=O)CC
not listed: [19]
inactive: all other assays above

CS(=O)(=O)c1ccc(C2=C(c3ccccc3)C(=O)OC2)cc1
not listed: [12] | [19]
inactive: all other assays above

CCOc1ccccc1O
not listed: [15] | [19]
inactive: all other assays above

CC(=O)O[C@@H]1CC2CCC1(C)C2(C)C (some centres not stated)
not listed: [15] | [19]
inactive: all other assays above

COc1ccccc1[N+](=O)[O-]
not listed: [12] | [19]
inactive: all other assays above

CN(C)C(=S)SC(=S)N(C)C
active: [16] 100 µM
not listed: [12] | [19]
inactive: all other assays above

CCOC(=O)[C@@H](C)Oc1ccc(Oc2nc3ccc(Cl)cc3o2)cc1
not listed: [15] | [19]
inactive: all other assays above

CCCC[O][Al]([O]CCCC)[O]CCCC
not listed: [19]
inactive: all other assays above

Oc1ccc2cc(SSc3ccc4cc(O)ccc4c3)ccc2c1
active: [3] 27.7 µM | [11] 100 µM | [14] 30.6 µM | [17] 78.1 µM | [16] 34.8 µM
not listed: [19]
inactive: all other assays above

CC(=O)OCCCc1ccccc1
not listed: [18] | [19]
inactive: all other assays above

CN(C)CCOC(C)(c1ccccc1)c1ccccn1 (configuration not stated)
not listed: [14] | [19]
inactive: all other assays above

COS(=O)(=O)O
not listed: [17] | [19]
inactive: all other assays above

CCCCOCC
not listed: [19]
inactive: all other assays above

CC(C)CCOC(=O)c1ccccc1
not listed: [19]
inactive: all other assays above

CC(C)C(OC(=O)c1ccccc1)C(C)(C)COC(=O)c1ccccc1 (configuration not stated)
not listed: [19]
inactive: all other assays above

C=C(C)C(=O)OCCOCCOCCOCCOC(=O)C(=C)C
not listed: [19]
inactive: all other assays above

COc1ccc(COC(C)=O)cc1
not listed: [19]
inactive: all other assays above

O=C1NC2NC(=O)NC2N1 (configuration not stated)
not listed: [18] | [19]
inactive: all other assays above

c1ccc2[nH]cnc2c1
not listed: [15] | [19]
inactive: all other assays above

COc1ccc(CCC(C)=O)cc1
not listed: [18] | [19]
inactive: all other assays above

COc1cc([C@@H]2c3cc4c(cc3[C@@H](O[C@@H]3O[C@@H]5CO[C@@H](C)O[C@H]5[C@H](O)[C@H]3O)[C@H]3COC(=O)[C@H]23)OCO4)cc(OC)c1O
not listed: [18] | [19]
inactive: all other assays above

Cc1cccc(Nc2ccccc2)c1
active: [3] 73.8 µM | [5] 154 µM | [10] 42.5 µM | [17] 162 µM | [16] 135 µM
not listed: [19]
inactive: all other assays above

O=C(O)c1cc(C(=O)O)cc([N+](=O)[O-])c1
not listed: [10]
inactive: all other assays above

CCCCCCCC/C=C\CCCCCCCC(=O)OCC
not listed: [10]
inactive: all other assays above

CC(C)Nc1nc(N)nc(Cl)n1
not listed: [10] | [12] | [15]
inactive: all other assays above

CCOc1ccc(NC(=O)CC(C)=O)cc1
active: [14] 30.4 µM
not listed: [10]
inactive: all other assays above

C=Cc1ccc(C)cc1
not listed: [10] | [12]
inactive: all other assays above
